# Data: PubChem BioAssay (NCI)
# Where “and” joins values, the source holds several entries; their conditions need not be identical. Equal values may be shown once. The panel holds about 83,000 compounds, 20% with a hit somewhere; the sample as a whole holds those more often.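 Cell lines were cultured in 96-well plates, exposed to a single compound concentration, and assessed for percent growth 48 hours later.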 A number with no mark means an inactive call. Calls of active or inactive are those of the source. How the source made its calls: active means growth percent below 10; inactive means the rest.
# Legend:
# Experiment in all cases: NCI-60 one-dose screen, 48 h (100 = growth as untreated, 0 = no growth, -100 = all killed)
# Details in all cases: 10 µM unless noted
# SR leukemia = tested on: SR leukemia
# RPMI-8226 leukemia = tested on: RPMI-8226 leukemia
# OVCAR-8 ovarian = tested on: OVCAR-8 ovarian
# OVCAR-5 ovarian = tested on: OVCAR-5 ovarian
# OVCAR-4 ovarian = tested on: OVCAR-4 ovarian
# SK-OV-3 ovarian = tested on: SK-OV-3 ovarian
# IGROV1 ovarian = tested on: IGROV1 ovarian
# OVCAR-3 ovarian = tested on: OVCAR-3 ovarian
# HS 578T breast = tested on: HS 578T breast
# NCI/ADR-RES ovarian = tested on: NCI/ADR-RES ovarian
# T-47D breast = tested on: T-47D breast
# BT-549 breast = tested on: BT-549 breast
# MDA-MB-435 melanoma = tested on: MDA-MB-435 melanoma
# SW-620 colon = tested on: SW-620 colon
# MCF7 breast = tested on: MCF7 breast
# HCT-116 colon = tested on: HCT-116 colon
# HCC-2998 colon = tested on: HCC-2998 colon
# KM12 colon = tested on: KM12 colon
SMILES,growth (SR leukemia),growth (RPMI-8226 leukemia),growth (OVCAR-8 ovarian),growth (OVCAR-5 ovarian),growth (OVCAR-4 ovarian),growth (SK-OV-3 ovarian),growth (IGROV1 ovarian),growth (OVCAR-3 ovarian),growth (HS 578T breast),growth (NCI/ADR-RES ovarian),growth (T-47D breast),growth (BT-549 breast),growth (MDA-MB-435 melanoma),growth (SW-620 colon),growth (MCF7 breast),growth (HCT-116 colon),growth (HCC-2998 colon),growth (KM12 colon)
CCN(CC)CC#CCOC(=O)[C@]1(C)CCC[C@]2(C)c3ccc(C(C)C)cc3CC[C@@H]12,79.3%,21.3%,94.2%,93.5%,71.3%,89.2%,86.2%,90.6%,90.2%,84.5%,78.6%,92.7%,91.6%,87.7%,82.6%,58.3%,91.5%,85.3%
C=C(CNCCO)[C@@H]1CC[C@]2(CO)CC[C@]3(C)[C@H](CC[C@@H]4[C@@]5(C)CCC(NCCc6ccc(O)cc6)C(C)(C)[C@@H]5CC[C@]43C)[C@@H]12 (stereo not given in full),-50.6% (active),-51.3% (active),-76.8% (active),0.392% (active),-27.1% (active),-73.2% (active),-61.5% (active),-64.3% (active),-55.9% (active),33.4%,-66.1% (active),-79.2% (active),-95.5% (active),-75.1% (active),-73.4% (active),-94.4% (active),-94.8% (active),-81.2% (active)
O=C(CCl)n1nnnc1Cc1ccccc1,93.5%,96.3%,91.1%,95.9%,105%,93.6%,107%,112%,121%,101%,98.8%,93.7%,103%,101%,101%,102%,94.6%,116%
O=C(CCl)N(O)c1ccc(/C=C/c2ccccc2)cc1,11%,72.7% and 65.9%,63.1% and 89.3%,109% and 119%,103% and 94.9%,101% and 105%,70.9% and 61.9%,98.7% and 81.9%,107% and 111%,86.3% and 89.1%,63.8% and 59.5%,73.5% and 62.4%,97.2% and 90%,74.3% and 53.5%,49.2% and 42.5%,69.1% and 51.7%,75.7% and 89.3%,102% and 91.6%
COc1ccc(/C(C)=C(\c2ccc(OCCN3CCOCC3)cc2)c2ccc(OC(=O)C3CCCCC3)cc2)cc1,112%,97.9%,105%,98.4%,111%,101%,102%,97.5%,110%,102%,77.9%,112%,105%,102%,75.4%,105%,107%,98.1%
N=C1/C(=C2\NC3C=CC=CC3S2)C(c2ccc(Cl)cc2)C2C(=O)N(c3ccccc3)C(=S)N12 (stereo not given),105%,103%,99.1%,106%,101%,105%,92.8%,106%,99.2%,95.8%,102%,95.4%,108%,104%,94.1%,101%,99.1%,108%
COc1c(O)c(O)cc2c3c(oc12)CC(c1ccc2c(c1)OCO2)CC3=O (stereo not given),45.2%,62.5%,63%,116%,80.5%,90.1%,54.5%,63.8%,93.8%,67%,43.8%,56.2%,39.8%,38.7%,35.5%,32.1%,92.9%,66%
O=C(Cn1cc(CN2CCN(c3ccnc4cc(Cl)ccc34)CC2)nn1)Nc1cccc([N+](=O)[O-])c1,33%,57.6%,74.7%,96.4%,92.4%,76.1%,-94.7% (active),87.9%,82.6%,100%,75%,85.6%,98.7%,95%,89.1%,101%,106%,85.4%
CCCCCCCCCCCCCCCC(=O)O[C@@H]1[C@@H](O)[C@@H](O)C([C@H](NC(=O)[C@@H]2C[C@@H](CCC)CN2C)[C@H](C)Cl)O[C@@H]1SC (stereo not given in full),98.5%,90.9%,103%,97.1%,105%,98.2%,101%,109%,122%,112%,96.1%,99.4%,107%,114%,102%,103%,115%,101%
Cc1ccc(/C=C(\C#N)c2cc3ccccc3[nH]2)cc1,16.2%,60.2%,63%,65.2%,71.6%,67.1%,55.3%,29.7%,61.9%,16.1%,36.1%,56.9%,-5.1% (active),16.4%,22.4%,32.5%,65.9%,31.7%
Cn1cc2c(=O)nc3c(-c4nc5ccccc5[nH]4)n[nH]n3c2n1,32.2%,50.6%,70.9%,126%,90.6%,85.2%,91.8%,73.4%,93.5%,95.1%,67.6%,34.7%,73.9%,97.2%,65.7%,80.6%,84.8%,73.9%
CCOC(=O)c1nnn(Cc2cc(=O)oc3c2ccc2ccccc23)c1C,97.6%,103%,98.1%,102%,97.6%,104%,110%,103%,100%,108%,93.9%,108%,105%,107%,92%,89.3%,106%,104%
COc1cc(Cl)cc(-c2nn(C(=O)NS(=O)(=O)c3ccc(Cl)cc3)cc2-c2ccncc2)c1,80.5%,77.2%,27.5%,87.4%,16.5%,84.7%,82.6%,98.3%,73.3%,84.1%,90.8%,41.2%,87.5%,114%,102%,95.2%,99.3%,92.9%
C=CCOc1ccc(/C=C2\SC(=S)N(CCc3ccc(O)cc3)C2=O)cc1,38.6%,76.8%,97.5%,110%,86.5%,115%,59.4%,100%,95%,98.9%,82.8%,93.6%,77.5%,88.9%,86.5%,99.6%,114%,91.5%
O=C1/C(=C/c2ccc(-c3ccccc3C(F)(F)F)o2)SC(=S)N1CCc1ccc(O)cc1,14.2%,69.8%,57.6%,77.4%,44.8%,64%,12.5%,43.4%,47.7%,43.9%,34.8%,61.7%,-14.4% (active),32.1%,27.7%,33.9%,81.1%,28.2%
